# Assay results as given in ChEMBL document CHEMBL1157539, “Thousands of chemical starting points for antimalarial lead identification” (Nature, 2010).
# Non-standard residues stand in square brackets, D forms with d. Residues, ends and D or L forms follow the SMILES beside them. *: point of attachment. Butanoyl(4-(4-HOPh)) = O=C(CCCc1ccc(O)cc1)*
# What was measured:
# Type in all cases: functional
# [1] = tested on: Plasmodium falciparum; experiment: GSK_TCMDC: Inhibition of Plasmodium falciparum 3D7 in whole red blood cells, using parasite LDH activity as an index of growth. Test compounds present at 2uM
# [2] = tested on: Plasmodium falciparum; experiment: GSK_TCMDC: Inhibition of Plasmodium falciparum Dd2 in whole red blood cells, using parasite LDH activity as an index of growth. Test compounds present at 2uM
# [3] = tested on: HepG2; experiment: GSK_TCMDC: Percent inhibition of human HepG2 cell line. Test compounds present at 10uM.
SMILES,Inhibition [1] [%],Inhibition [2] [%],Inhibition [3] [%]
Cc1nc(-c2cccc(Nc3nccc(NCC(O)c4ccccc4C(F)(F)F)n3)c2)cs1 (stereo unspecified),97,50,48
Cn1nccc1C(=O)NCCNCc1cccc(-c2csc(-c3nc4ccccc4[nH]3)c2)c1.O=C(O)C(F)(F)F,100,2,30
O=C(/C=C/c1ccc(Cl)c(Cl)c1)NCCCCCN1CCCC(CNC(=O)Nc2ccc(C(F)(F)F)cc2)C1 (stereo unspecified),100,7,27
CCOC(=O)CNC(=O)N1CCN(C(=O)NCC(=O)OCC)CC1,93,0,0
CNC(=O)CSc1nnc(-c2ccc(C)cc2)c(-c2ccc(C)cc2)n1,94,49,2
O=C(O)C(F)(F)F.O=C1CCCN1CCCNCc1cccc(-c2cccc(-c3nc4cc(C(F)(F)F)ccc4[nH]3)c2)c1,100,90,28
CC1(C)N=C(N)N=C(N)N1c1cccc(Cl)c1.Cl,96,96,69
CNCCNCc1cccc(-c2ccc(-c3nc4ccccc4[nH]3)s2)c1.O=C(O)C(F)(F)F,99,9,8
CCn1c(Sc2ccc(C#N)c([N+](=O)[O-])c2)nnc1-c1cc(OC)cc(OC)c1,93,82,7
O=S(=O)(Nc1cccc(CCN2CCC(N3CCCCC3)CC2)c1)c1ccc(-c2ccccc2)cc1,100,49,76
Cc1ccc(CNC(=O)[C@H](CCCN)Nc2nc(Nc3ccccc3)ncc2C)cc1.O=C(O)C(F)(F)F,97,0,0
Cc1nnc2c(NC(=O)NC3CCCC3)cc3ccc(-c4cccc(CN5CCN(C)CC5)c4)cc3n12,91,68,54
CN1CCc2ccc(NC(=O)Nc3cccc([N+](=O)[O-])c3)cc2C1,87,3,0
COc1cc(CNCCCCCCNCc2cc(OC)c(OC)c3ccccc23)c2ccccc2c1OC.CS(=O)(=O)O,100,100,100
CN1CCN(c2ccnc3ccc(NC(=O)Cc4ccc(Br)c5ccccc45)cc23)CC1,96,99,8
CN(C)CCCNCc1ccc(-c2ccc(CNCCc3ccccc3)cc2)cc1.O=C(O)C(F)(F)F,100,87,61
CCOc1ccc(Nc2nc(N)c3ccccc3n2)cc1.Cl,90,6,28
Cc1nnsc1C(=O)Nc1ccc(-c2ccc(-c3nc4cccc(C)c4[nH]3)s2)cc1,100,61,63
CC(C)C1C(O)=C(c2ccc3ccccc3c2)C(=O)N1Cc1ccsc1 (stereo unspecified),88,82,11
CC(=O)Nc1nc(C(=O)Nc2ccc(-c3ccc(-c4nc5cccc(C)c5[nH]4)cc3)cc2)cs1,100,53,42
COc1ccc(-c2ccc(NC(=O)c3cccs3)cc2)cc1CN1CCCN(C)CC1.O=C(O)C(F)(F)F,100,30,31

SMILES,Inhibition [1] [%],Inhibition [2] [%],Inhibition [3] [%]
CCN1CCN(Cc2c(O)ccc3c(=O)c(Oc4cc(C)cc(C)c4)c(C(F)(F)F)oc23)CC1,96,90,6
Cc1ccc(OC2CCN(c3ccc(C(=O)NC4CC4)cn3)CC2)cc1,87,75,11
O=C(NC(NC(=S)Nc1ccc([N+](=O)[O-])cc1)C(Cl)(Cl)Cl)c1cccc(Cl)c1 (stereo unspecified),97,100,24
COc1ccc(N2CCN(CCCCNCc3ccc(NC(=O)c4cc(Cl)cc(Cl)c4)cc3)CC2)c(OC)c1,100,99,39
O=C(O)C(F)(F)F.OCCN1CCN(Cc2ccc(-c3ccc(-c4nc5cc(C(F)(F)F)ccc5[nH]4)s3)cc2)CC1,100,99,65
c1ccc2c(NCCc3c[nH]cn3)c3ccccc3nc2c1,91,0,20
CCN(CC)/C(=N/C(=N)Nc1ccc(Br)cc1)NCCCCCCN/C(=N\C(=N)Nc1ccc(Br)cc1)N(CC)CC,96,95,0
COc1ccc2[nH]cc(C3CCN(CCCCCNC(=O)c4ccc(-c5ccccc5)cc4)CC3)c2c1,96,16,50
Fc1ccc(CNc2ccc3ncc(-c4cccnc4)n3n2)cc1,87,7,7
O=C(O)C(F)(F)F.c1ccc2[nH]c(-c3ccc(-c4ccc(CN5CCN(c6ccncc6)CC5)cc4)cc3)nc2c1,100,100,48
O=C(NC1CCN(CCC[C@]2(c3ccc(Cl)c(Cl)c3)CCCN(C(=O)c3ccccc3)C2)CC1)c1ccc(F)cc1,90,68,52
CN(c1ccc2c(c1)nc(Nc1cc(C(C)(C)C)on1)n2C)c1ccnc(Nc2ccc(CS(C)(=O)=O)cc2)n1,89,13,77
COc1cc(NC(=O)c2cc3c(C)nn(-c4cccc(C(F)(F)F)c4)c3s2)cc(OC)c1OC,100,50,0
Cc1cc(C)c2cc(CNCCCNc3nc4ccccc4[nH]3)[nH]c2c1,100,0,32
CCOC(=O)c1[nH]c2cc(Cl)cc(Cl)c2c1/C=C/C(=O)Nc1ccc(-c2cnc(NC(C)=O)[nH]2)cc1,100,65,45
CC(C)(C)c1nn(-c2ccc(Cl)cc2)c2[nH]c(=O)c(CNCc3cccs3)cc12,100,77,5
c1ccc2sc(Sc3ncnc4sccc34)nc2c1,100,100,7
CN1CCN(CCc2ccc3nc(-c4csc(Cc5cc(Cl)ccc5OCc5ccccc5)n4)[nH]c3c2)CC1,100,97,30
Cc1ncccc1C(=O)Nc1ccc(-c2cccc(-c3nc4cccc(C)c4[nH]3)c2)cc1,95,31,6
CCn1c(=O)c(C(=O)Nc2cc(Cl)c(OC)cc2OC)nc2ccccc21,86,84,19
Cc1ccc(S(=O)(=O)N(C)c2ccccc2C(=O)Nc2ccccc2Oc2ccccc2)cc1,98,90,5

SMILES,Inhibition [1] [%],Inhibition [2] [%],Inhibition [3] [%]
Cc1cccc(NC(=O)N(Cc2cc3cc(C)cc(C)c3[nH]c2=O)C2CC2)c1,97,94,3
Cc1noc(C)c1-c1cccc(CNCc2cccc(-c3ccc(-c4nc5ccccc5[nH]4)s3)c2)c1.O=C(O)C(F)(F)F,100,29,24
O=C(NCCN1CCCC1)c1ccc(-c2cccc(-c3nc4cc(F)ccc4[nH]3)c2)cc1,100,2,29
CCc1sc(-c2ccc(C(C)(C)C)cc2)nc1C(=O)NCCCN1CCCC1=O,84,69,0
O=C(NCC(=O)N1CCC[C@H]1C(=O)O)[C@@H](Cc1ccccc1)NC(=O)[C@@H]1CCCN1C(=O)CCCc1ccc(O)cc1 ({Butanoyl(4-(4-HOPh))}-P[dF]GP-OH),81,1,1
Cc1nccn1CCNC(=O)CN1CCC2(CCC1=O)CC(=O)c1ccccc1O2 (stereo unspecified),98,4,0
Cc1ccc(F)c(NC(=O)c2c(-c3c(F)cccc3Cl)noc2C)c1,90,18,13
Cl.N=C1C=C(N)C(=O)c2ccccc21,81,85,99
CCc1cc2c3c(N)nc(N)nc3ccc2n1C(CC)CC,96,12,71
O=C(/C=C/c1ccc(Cl)c(Cl)c1)NCCCCCN1CCCN(C(=O)Nc2ccc(F)c(Cl)c2)CC1,95,0,31
CC(=O)Nc1ccc(CN2CCC(NC(=O)c3ccc(-c4cccc(OC(C)C)c4)s3)CC2)cc1.O=C(O)C(F)(F)F,89,13,14
CN1CCC(NCCS(=O)(=O)c2cccc(Nc3ccc(-c4cccc(F)c4)cn3)c2)CC1,99,0,27
O=C(/C=C/c1ccc(Cl)cc1Cl)N1CCC(CCN2CCC(c3c[nH]c4ccccc34)CC2)CC1,98,37,94
CN1CCN(Cc2ccc(-c3cccc(-c4nc5ccccc5[nH]4)c3)cc2)CC1.O=C(O)C(F)(F)F,93,6,21
Cc1cc(N2CCC(C)CC2)nc2cc(O)ccc12,89,41,31
Cc1c(CNCCCNc2cc(=O)c3ccccc3[nH]2)sc(-c2ccco2)c1Br.Cl,93,39,0
O=C(Nc1ccc2oc(-c3ccc(Cl)cc3Cl)nc2c1)c1ccc([N+](=O)[O-])o1,95,78,39
O=C(Nc1ccc(-c2ccccc2)cc1)Nc1cccc(OCCN2CCCC2)c1.O=C(O)C(F)(F)F,94,14,11
CS(=O)(=O)O.FC(F)(F)COc1c(CCNCCCCNCCc2ccc3ccccc3c2OCC(F)(F)F)ccc2ccccc12,100,97,99
COc1nc2c(CCN3CC[C@H](NCc4ccc5c(c4)NC(=O)CO5)[C@H](O)C3)c(Cl)cnc2cc1F.Cl,90,22,21
